# Calls of active or inactive are those of the source. The calls were made as follows: active = hit-call score of the fitted dose curve at least 0.9, where 1 is the maximum; inactive = score below 0.9.
# What was measured:
# Settings in all cases: mRNA level, 48 h; actives raise or lower the signal
# [1] = read-out: CYP2C9 (gene 1559); test: LTEA_HepaRG_CYP2C9: Life Technologies and Expression Analysis (LTEA) Assay for CYP2C9 using HepaRG (AID 2283484)
# Method in brief: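 CYP2C9 transcript level, quantified by TaqMan qRT-PCR against three housekeeping genes, was fitted bidirectionally relative to 0.5% DMSO. HepaRG cultures were treated 48 h, in duplicate, at eight half-log concentrations topping at 100 uM.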
# [2] = read-out: CYP4A11 (gene 1579); test: LTEA_HepaRG_CYP4A11: Life Technologies and Expression Analysis (LTEA) Assay for CYP4A11 using HepaRG (AID 2283486)
# Method in brief: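 Differentiated HepaRG cells, serum-free induction medium, exposed 48 h in duplicate to 8-point half-log series from 100 uM in 0.5% DMSO. CYP4A11 mRNA measured by qRT-PCR, normalized to ACTB, GAPDH, POLR2A; bidirectional fit versus DMSO.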
# [3] = read-out: Cytochrome P450 3A4 (Homo sapiens) (UniProt P08684); test: LTEA_HepaRG_CYP3A4: Life Technologies and Expression Analysis (LTEA) Assay for CYP3A4 using HepaRG (AID 2283487)
# Method in brief: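 HepaRG, 48 h exposure, 8-pt CRC from 100 uM (half-log), 0.5% DMSO, duplicates; serum-free induction medium. Readout: CYP3A4 mRNA, qRT-PCR, ACTB/GAPDH/POLR2A normalization. Bidirectional fit vs DMSO.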
# [4] = read-out: DNA damage-inducible transcript 3 (DDIT3), DDIT3 (gene 1649); test: LTEA_HepaRG_DDIT3: Life Technologies and Expression Analysis (LTEA) Assay for DNA damage-inducible transcript 3 (DDIT3) using HepaRG (AID 2283488)
# Method in brief: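 DDIT3 transcript was quantified by qRT-PCR with ACTB/GAPDH/POLR2A normalization after 48 h chemical treatment of differentiated HepaRG cells in 0.5% DMSO. Dosing was eight-point, half-log, top 100 uM, duplicate wells. Curves fitted bidirectionally versus DMSO.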
# [5] = read-out: Pro-epidermal growth factor (Homo sapiens) (UniProt P01133); test: LTEA_HepaRG_EGF: Life Technologies and Expression Analysis (LTEA) Assay for Epidermal growth factor (EGF) using HepaRG (AID 2283489)
# Method in brief: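 Differentiated human HepaRG cells, plated 48 h then switched to serum-free induction medium, were exposed for 48 h to test chemicals (8-point half-log series, top 100 uM, 0.5% DMSO). EGF mRNA was quantified by qRT-PCR, normalized to ACTB, GAPDH, POLR2A.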
# [6] = read-out: Early growth response protein 1 (EGR1) transcription factor, EGR1 (gene 1958); test: LTEA_HepaRG_EGR1: Life Technologies and Expression Analysis (LTEA) Assay for Early growth response protein 1 (EGR1) transcription factor using HepaRG (AID 2283490)
# Method in brief: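 EGR1 transcript levels quantified by qRT-PCR (Fluidigm arrays) against three housekeeping genes after 48 h chemical exposure of HepaRG cells. Eight-point half-log series topping at 100 uM, 0.5% DMSO vehicle, analyzed for gain or loss.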
# [7] = read-out: Ezrin (EZR), EZR (gene 7430); test: LTEA_HepaRG_EZR: Life Technologies and Expression Analysis (LTEA) Assay for Ezrin (EZR) using HepaRG (AID 2283491)
# Method in brief: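 Read-out is EZR transcript level by qRT-PCR, normalized to three housekeeping genes and fitted bidirectionally against the DMSO control. Human HepaRG cells received test chemicals for 48 h at eight half-log concentrations up to 100 uM in 0.5% DMSO.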
# [8] = read-out: Cytochrome P450 3A7 (Homo sapiens) (UniProt P24462); test: LTEA_HepaRG_CYP3A7: Life Technologies and Expression Analysis (LTEA) Assay for CYP3A7 using HepaRG (AID 2283492)
# Method in brief: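 HepaRG cells plated 48 h, then dosed in serum-free induction medium for 48 h at 8 concentrations (top 100 uM, half-log steps, 0.5% DMSO). CYP3A7 mRNA by qRT-PCR, normalised to ACTB/GAPDH/POLR2A; bidirectional fit versus DMSO.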
# [9] = read-out: CYP3A5 (gene 1577); test: LTEA_HepaRG_CYP3A5: Life Technologies and Expression Analysis (LTEA) Assay for CYP3A5 using HepaRG (AID 2283493)
# Method in brief: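 mRNA levels were quantified by qRT-PCR on Fluidigm arrays and normalized to three housekeeping genes. Differentiated HepaRG cells received 48 h exposure (top 100 uM, half-log steps, 0.5% DMSO vehicle, duplicate); bidirectional fitting versus DMSO.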
# [10] = read-out: Fatty Acid-Binding Protein 1 (FABP1), FABP1 (gene 2168); test: LTEA_HepaRG_FABP1: Life Technologies and Expression Analysis (LTEA) Assay for Fatty Acid-Binding Protein 1 (FABP1) using HepaRG (AID 2283494)
# Method in brief: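 FABP1 expression by TaqMan qRT-PCR, normalised to three housekeeping genes, in HepaRG cells after 48 h chemical treatment. Eight-point half-log series topping at 100 uM in 0.5% DMSO, duplicates; gain or loss fitted relative to vehicle.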
# [11] = read-out: Cytochrome P450 4A22 (Homo sapiens) (UniProt Q5TCH4); test: LTEA_HepaRG_CYP4A22: Life Technologies and Expression Analysis (LTEA) Assay for Cytochrome P450 4A22 (CYP4A22) using HepaRG (AID 2283495)
# Method in brief: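 qRT-PCR of CYP4A22 mRNA (Fluidigm TaqMan, normalized to three housekeeping genes) after 48 h chemical exposure of HepaRG cells; 8-point half-log series, top 100 uM, 0.5% DMSO vehicle. Bidirectional curve fitting vs DMSO baseline.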
# [12] = read-out: Cytochrome P450 7A1 (Homo sapiens) (UniProt P22680); test: LTEA_HepaRG_CYP7A1: Life Technologies and Expression Analysis (LTEA) Assay for Cytochrome P450 7A1 (CYP7A1) using HepaRG (AID 2283496)
# Method in brief: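 HepaRG, 48 h exposure, 8-pt half-log series from 100 uM, 0.5% DMSO vehicle, duplicates. Readout: TaqMan qRT-PCR mRNA vs three housekeeping genes; bidirectional curve fit against DMSO baseline.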
# [13] = read-out: Glutathione S-Transferase (GSTA2), GSTA2 (gene 2939); test: LTEA_HepaRG_GSTA2: Life Technologies and Expression Analysis (LTEA) Assay for Glutathione S-Transferase (GSTA2) using HepaRG (AID 2283497)
# Method in brief: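 GSTA2 transcript levels came from Fluidigm TaqMan qRT-PCR normalized to three housekeeping genes, fitted in both directions against DMSO. HepaRG cultures received chemicals for 48 h in serum-free induction medium (0.5% DMSO), 8 half-log concentrations up to 100 uM, duplicate.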
# [14] = read-out: Glutamate-cysteine ligase catalytic (GCLC), GCLC (gene 2729); test: LTEA_HepaRG_GCLC: Life Technologies and Expression Analysis (LTEA) Assay for Glutamate-cysteine ligase catalytic (GCLC) using HepaRG (AID 2283498)
# Method in brief: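 Expression by TaqMan qRT-PCR, normalized to three housekeeping genes (ACTB, GAPDH, POLR2A), with up- or down-regulation fitted against DMSO. HepaRG cells dosed in duplicate for 48 h with 8 half-log concentrations up to 100 uM, vehicle 0.5% DMSO.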
# [15] = read-out: growth arrest and DNA damage 45 (GADD45G), GADD45G (gene 10912); test: LTEA_HepaRG_GADD45G: Life Technologies and Expression Analysis (LTEA) Assay for growth arrest and DNA damage 45 (GADD45G) using HepaRG (AID 2283499)
# Method in brief: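 Differentiated human HepaRG cells in serum-free induction medium were exposed for 48 h to 8 half-log concentrations up to 100 uM in 0.5% DMSO, in duplicate. GADD45G mRNA was measured by TaqMan qRT-PCR, normalised to ACTB, GAPDH and POLR2A, and fitted bidirectionally against DMSO.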
# [16] = read-out: Glutamate-cysteine ligase regulatory (GCLM), GCLM (gene 2730); test: LTEA_HepaRG_GCLM: Life Technologies and Expression Analysis (LTEA) Assay for Glutamate-cysteine ligase regulatory (GCLM) using HepaRG (AID 2283500)
# Method in brief: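 GCLM expression quantified by qRT-PCR, normalized to three housekeeping genes, after 48 h chemical treatment of HepaRG cells in duplicate at 8 concentrations (top 100 uM, half-log steps, 0.5% DMSO). Changes fitted both directions against vehicle.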
# [17] = read-out: Glutathione S-transferase M3 (GSTM3), GSTM3 (gene 2947); test: LTEA_HepaRG_GSTM3: Life Technologies and Expression Analysis (LTEA) Assay for Glutathione S-transferase M3 (GSTM3) using HepaRG (AID 2283501)
# Method in brief: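 Differentiated HepaRG cells in serum-free induction medium were exposed in duplicate for 48 h to 8 half-log concentrations up to 100 uM in 0.5% DMSO. GSTM3 mRNA was measured by TaqMan qRT-PCR, normalized to ACTB/GAPDH/POLR2A, and fitted bidirectionally versus DMSO.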
# [18] = read-out: Heat shock 70 kDa protein 1 (HSPA1A), gene 3303; test: LTEA_HepaRG_HSPA1A: Life Technologies and Expression Analysis (LTEA) Assay for Heat shock 70 kDa protein 1 (HSPA1A) using HepaRG (AID 2283502)
# Method in brief: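 HSPA1A expression measured by qRT-PCR with ACTB/GAPDH/POLR2A normalization; curves fitted in both directions relative to DMSO vehicle. Exposure: 48 h in HepaRG cells, duplicate 8-point half-log series from 100 uM, 0.5% DMSO, serum-free induction medium.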
# [19] = read-out: Hypoxia-inducible factor 1-alpha (Homo sapiens) (UniProt Q16665); test: LTEA_HepaRG_HIF1A: Life Technologies and Expression Analysis (LTEA) Assay for Hypoxia-inducible factor 1 (HIF1A) Trancription factor using HepaRG (AID 2283503)
# Method in brief: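 HIF1A transcript level read by qRT-PCR (ACTB, GAPDH, POLR2A normalization) after 48 h chemical exposure of HepaRG cultures. Eight half-log concentrations, top 100 uM, 0.5% DMSO vehicle, duplicates; bidirectional curve fit against DMSO baseline.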
# [20] = read-out: CYP2E1 (gene 1571); test: LTEA_HepaRG_CYP2E1: Life Technologies and Expression Analysis (LTEA) Assay for CYP2E1 using HepaRG (AID 2283485)
# Method in brief: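 CYP2E1 transcript measured by Fluidigm qRT-PCR against three housekeeping genes in human HepaRG cells treated 48 h (top 100 uM, half-log steps, 0.5% DMSO vehicle). Gain or loss fitted relative to DMSO baseline.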
# Chain of Hypoxia-inducible factor 1-alpha (Homo sapiens) (Q16665 whole entry, looked up): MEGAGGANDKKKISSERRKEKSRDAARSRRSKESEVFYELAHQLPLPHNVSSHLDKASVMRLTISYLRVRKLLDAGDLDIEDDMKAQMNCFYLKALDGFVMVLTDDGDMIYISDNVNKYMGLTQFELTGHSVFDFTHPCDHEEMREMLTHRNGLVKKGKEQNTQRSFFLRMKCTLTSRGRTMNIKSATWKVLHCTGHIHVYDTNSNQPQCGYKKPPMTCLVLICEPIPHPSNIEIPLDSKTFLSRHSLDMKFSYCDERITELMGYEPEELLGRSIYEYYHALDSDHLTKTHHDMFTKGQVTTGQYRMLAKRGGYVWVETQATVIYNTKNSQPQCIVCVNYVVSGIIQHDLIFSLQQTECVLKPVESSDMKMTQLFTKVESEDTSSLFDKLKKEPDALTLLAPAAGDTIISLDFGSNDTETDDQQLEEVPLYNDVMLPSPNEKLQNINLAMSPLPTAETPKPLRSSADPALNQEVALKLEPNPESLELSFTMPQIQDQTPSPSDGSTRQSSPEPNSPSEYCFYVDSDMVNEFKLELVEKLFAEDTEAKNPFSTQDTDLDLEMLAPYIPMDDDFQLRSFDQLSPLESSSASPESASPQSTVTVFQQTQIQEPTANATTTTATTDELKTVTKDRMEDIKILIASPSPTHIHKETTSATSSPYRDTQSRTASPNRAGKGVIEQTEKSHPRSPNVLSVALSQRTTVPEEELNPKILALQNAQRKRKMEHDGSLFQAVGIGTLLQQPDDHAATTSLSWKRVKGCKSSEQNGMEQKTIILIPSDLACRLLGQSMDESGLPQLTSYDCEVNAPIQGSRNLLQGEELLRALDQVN
# Chain of Cytochrome P450 3A7 (Homo sapiens) (P24462 whole entry, looked up): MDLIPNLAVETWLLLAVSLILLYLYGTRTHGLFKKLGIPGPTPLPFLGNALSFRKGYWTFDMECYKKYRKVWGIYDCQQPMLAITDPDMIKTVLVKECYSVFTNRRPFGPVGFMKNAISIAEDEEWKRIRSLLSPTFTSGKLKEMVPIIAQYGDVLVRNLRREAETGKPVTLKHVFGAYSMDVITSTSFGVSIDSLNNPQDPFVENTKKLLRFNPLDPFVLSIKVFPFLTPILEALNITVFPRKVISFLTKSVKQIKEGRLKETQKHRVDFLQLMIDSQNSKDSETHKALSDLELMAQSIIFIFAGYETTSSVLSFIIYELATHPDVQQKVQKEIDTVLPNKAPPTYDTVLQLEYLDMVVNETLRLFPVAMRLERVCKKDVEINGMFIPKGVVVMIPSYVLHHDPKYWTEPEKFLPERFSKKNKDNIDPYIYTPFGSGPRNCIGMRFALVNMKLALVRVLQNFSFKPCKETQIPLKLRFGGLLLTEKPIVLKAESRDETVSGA
# Chain of Cytochrome P450 3A4 (Homo sapiens) (P08684 whole entry, looked up): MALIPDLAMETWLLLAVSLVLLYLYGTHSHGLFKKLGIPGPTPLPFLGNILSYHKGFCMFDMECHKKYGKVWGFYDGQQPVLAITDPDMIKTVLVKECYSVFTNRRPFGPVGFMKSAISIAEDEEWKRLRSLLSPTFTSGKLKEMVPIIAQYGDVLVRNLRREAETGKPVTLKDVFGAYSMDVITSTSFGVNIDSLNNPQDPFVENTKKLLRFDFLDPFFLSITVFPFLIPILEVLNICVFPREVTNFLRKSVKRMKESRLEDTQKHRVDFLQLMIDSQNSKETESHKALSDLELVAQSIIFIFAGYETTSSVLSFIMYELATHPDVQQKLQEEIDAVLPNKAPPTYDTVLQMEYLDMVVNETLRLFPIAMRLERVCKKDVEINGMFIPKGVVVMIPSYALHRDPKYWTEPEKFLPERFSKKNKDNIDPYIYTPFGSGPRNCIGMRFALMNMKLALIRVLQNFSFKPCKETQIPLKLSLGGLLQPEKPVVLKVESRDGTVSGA
smiles,measurement,setting,value
CC(C)N(C(=O)SCC(Cl)=C(Cl)Cl)C(C)C,outcome,[1],inactive
same,outcome,[2],inactive
same,outcome,[3],inactive
same,outcome,[4],inactive
same,outcome,[5],inactive
same,outcome,[6],inactive
same,outcome,[7],inactive
same,outcome,[8],inactive
same,outcome,[9],inactive
same,outcome,[10],inactive
same,outcome,[11],inactive
same,outcome,[12],inactive
same,outcome,[13],inactive
same,outcome,[14],inactive
same,outcome,[15],inactive
same,outcome,[16],inactive
same,outcome,[17],inactive
same,outcome,[18],inactive
same,outcome,[19],inactive
O=C(O)c1cc(Oc2ccc(C(F)(F)F)cc2Cl)ccc1[N+](=O)[O-],outcome,[1],inactive
same,outcome,[20],inactive
same,AC50,[2],50 µM (active)
same,outcome,[4],inactive
same,outcome,[5],inactive
same,outcome,[6],inactive
same,outcome,[7],inactive
same,AC50,[8],50 µM (active)
same,AC50,[9],50 µM (active)
same,AC50,[10],20.3 µM (active)
same,outcome,[12],inactive
same,outcome,[13],inactive
same,outcome,[14],inactive
same,outcome,[15],inactive
same,outcome,[16],inactive
same,outcome,[17],inactive
same,outcome,[18],inactive
same,outcome,[19],inactive
CCOC(=O)CC(SP(=O)(OC)OC)C(=O)OCC (stereo not given),outcome,[1],inactive
same,AC50,[20],25.1 µM (active)
same,outcome,[2],inactive
same,outcome,[3],inactive
same,outcome,[4],inactive
same,outcome,[6],inactive
same,outcome,[7],inactive
same,outcome,[8],inactive
same,outcome,[9],inactive
same,outcome,[10],inactive
same,AC50,[12],50 µM (active)
same,outcome,[13],inactive
same,outcome,[14],inactive
same,outcome,[15],inactive
same,outcome,[16],inactive
same,outcome,[17],inactive
same,outcome,[18],inactive
same,outcome,[19],inactive

# — PubChem BioAssay (EPA / NIEHS)
